Consider five compounds from article PMC11062922 (Nature Chemical Biology, 2023).

One assay concerns AAK1. On the set-up: species or system human, MV4-11 + K-562 + COLO205 + SK-N-BE2 + OVCAR-8. The following applies: read-out: apparent Kd, n = 1.
For another assay, the system named is BMP2K. On the set-up: species or system human, MV4-11 + K-562 + COLO205 + SK-N-BE2 + OVCAR-8. The following applies: read-out: apparent Kd, n = 1.
The subject of another assay is CSNK2A1;CSNK2A3. On the set-up: species or system human, MV4-11 + K-562 + COLO205 + SK-N-BE2 + OVCAR-8. The note with it: read-out: apparent Kd, n = 1.
In the next assay the test system is CSNK2A2. On the set-up: species or system human, MV4-11 + K-562 + COLO205 + SK-N-BE2 + OVCAR-8. The following applies: read-out: apparent Kd, n = 1.
A further assay deals with FLT4. On the set-up: species or system human, MV4-11 + K-562 + COLO205 + SK-N-BE2 + OVCAR-8. The following applies: read-out: apparent Kd, n = 1.
Another assay has as its system RET. On the set-up: species or system human, MV4-11 + K-562 + COLO205 + SK-N-BE2 + OVCAR-8. The note with it: read-out: apparent Kd, n = 1.
Another assay has as its system GSK3A. On the set-up: species or system human, MV4-11 + K-562 + COLO205 + SK-N-BE2 + OVCAR-8. The note with it: read-out: apparent Kd; compound concentrations:100 nM and 1000 nM (sheet 'Samples'); n = 1.
Another assay deals with GSK3B. On the set-up: species or system human, MV4-11 + K-562 + COLO205 + SK-N-BE2 + OVCAR-8. The following applies: read-out: apparent Kd; compound concentrations:100 nM and 1000 nM (sheet 'Samples'); n = 1.
The next assay concerns PAK4. On the set-up: species or system human, MV4-11 + K-562 + COLO205 + SK-N-BE2 + OVCAR-8. The following applies: read-out: apparent Kd; compound concentrations:100 nM and 1000 nM (sheet 'Samples'); n = 1.
A further assay has as its system PKN1. On the set-up: species or system human, MV4-11 + K-562 + COLO205 + SK-N-BE2 + OVCAR-8. The note with it: read-out: apparent Kd; compound concentrations:100 nM and 1000 nM (sheet 'Samples'); n = 1.
Assay [1] concerns PKN3. The note with it: hek293t cells.
For a further assay, the system named is CLK1. On the set-up: species or system human, MV4-11 + K-562 + COLO205 + SK-N-BE2 + OVCAR-8. The following applies: read-out: apparent Kd; compound concentrations:100 nM and 1000 nM (sheet 'Samples'); n = 1.
A further assay relates to GAK. On the set-up: species or system human, MV4-11 + K-562 + COLO205 + SK-N-BE2 + OVCAR-8. The following applies: read-out: apparent Kd; compound concentrations:100 nM and 1000 nM (sheet 'Samples'); n = 1.
A further assay has as its system NUAK1. On the set-up: species or system human, MV4-11 + K-562 + COLO205 + SK-N-BE2 + OVCAR-8. The note with it: read-out: apparent Kd; compound concentrations:100 nM and 1000 nM (sheet 'Samples'); n = 1.
The subject of assay [2] is PKN3. On the set-up: species or system human, MV4-11 + K-562 + COLO205 + SK-N-BE2 + OVCAR-8. The note with it: read-out: apparent Kd; compound concentrations:100 nM and 1000 nM (sheet 'Samples'); n = 1.
The next assay concerns PRKAG1. On the set-up: species or system human, MV4-11 + K-562 + COLO205 + SK-N-BE2 + OVCAR-8. The following applies: read-out: apparent Kd; compound concentrations:100 nM and 1000 nM (sheet 'Samples'); n = 1.
Another assay deals with Q6ZSR9 (human, UniProt Q6ZSR9). On the set-up: species or system MV4-11 + K-562 + COLO205 + SK-N-BE2 + OVCAR-8. The note with it: read-out: apparent Kd; compound concentrations:100 nM and 1000 nM (sheet 'Samples'); n = 1.
In a further assay the test system is SIK2. On the set-up: species or system human, MV4-11 + K-562 + COLO205 + SK-N-BE2 + OVCAR-8. The note with it: read-out: apparent Kd; compound concentrations:100 nM and 1000 nM (sheet 'Samples'); n = 1.
The mark [3] stands for this setting: compound concentrations:100 nM and 1000 nM (sheet 'Samples').

Like-named read-outs stand apart in the source and are kept apart here.
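Throughout, for IC50: NanoBRET target engagement in HEK293T cells transiently expressing full-length PKN3 with C-terminal NanoLuc, displacement of fluorescent tracer K5 (500 nM), BRET read after 2 h equilibration at 37 °C.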

Sequence of Q6ZSR9 (Q6ZSR9 whole entry, looked up): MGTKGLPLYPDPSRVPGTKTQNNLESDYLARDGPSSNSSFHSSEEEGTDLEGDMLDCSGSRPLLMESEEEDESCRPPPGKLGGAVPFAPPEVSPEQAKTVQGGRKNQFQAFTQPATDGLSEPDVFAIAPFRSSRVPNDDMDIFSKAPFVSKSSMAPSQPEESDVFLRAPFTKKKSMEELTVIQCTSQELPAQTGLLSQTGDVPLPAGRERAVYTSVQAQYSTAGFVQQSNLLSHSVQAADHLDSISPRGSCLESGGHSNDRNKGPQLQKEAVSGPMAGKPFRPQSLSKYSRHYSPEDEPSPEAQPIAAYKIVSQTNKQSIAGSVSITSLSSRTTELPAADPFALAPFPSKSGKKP

Consider `CSc1c(C2=C(c3cn(C)c4ccccc34)C(=O)NC2=O)c2ccccc2n1C` [RO0317340-000], for which, in the assay on AAK1 (compound concentrations: 100 nM and 1000 nM (sheet 'Samples'), CATDS: 1), the potency estimated from few doses was 1170 nM.
As to `Cc1ccc(Nc2ccnc(Nc3ccc4c(c3)CS(=O)(=O)C4)n2)cc1O.Cl` [GW579362A], the potency estimated from few doses with AAK1 (compound concentrations: 100 nM and 1000 nM (sheet 'Samples'), CATDS: 3.1485270896706399E-2) was 1060 nM; in the assay with BMP2K (compound concentrations: 100 nM and 1000 nM (sheet 'Samples'), CATDS: 2.75119720973705E-2), 1640 nM; in the assay on CSNK2A1;CSNK2A3 (compound concentrations: 100 nM and 1000 nM (sheet 'Samples'), CATDS: 3.1042037667094801E-2), 1100 nM; in the assay with CSNK2A2 (compound concentrations: 100 nM and 1000 nM (sheet 'Samples'), CATDS: 3.7509924473465302E-2) it was 666 nM; with FLT4 (compound concentrations: 100 nM and 1000 nM (sheet 'Samples'), CATDS: 3.6167271282575603E-2), 729 nM; in the assay with RET (compound concentrations: 100 nM and 1000 nM (sheet 'Samples'), CATDS: 5.0599670871917801E-2) it was 349 nM.
For the compound `CCn1c(-c2nonc2N)nc2c(C#CC(C)(C)O)nc(OCCN)cc21.CCn1c(-c2nonc2N)nc2c(C#CC(C)(C)O)nc(OCCN)cc21.Cl.Cl` [GSK902056A], the potency estimated from few doses was 113 nM in the assay with GSK3A, 136 nM in the assay on GSK3B, 677 nM with PAK4 and 85 nM in the assay on PKN1. The IC50 in the assay on PKN3 [1] (read-out: Average, SD, n = 4) was 99.2 nM; in the assay with PKN3 [1] (read-out: Rep 1), 234 nM; in the assay with PKN3 [1] (read-out: Rep 2) it was 56.5 nM; with PKN3 [1] (read-out: Rep 3) it was 27 nM; with PKN3 [1] (read-out: Rep 4) it was 79.2 nM.
On to `Cc1ccc2c(-c3ccncc3)c(-c3ccc(F)cc3)nn2c1.Cl` [GW461484A], for which the potency estimated from few doses with AAK1 (setting [3]) was 767 nM; with BMP2K (setting [3]), 1900 nM; in the assay on CLK1 it was 548 nM; in the assay with CSNK2A1;CSNK2A3 (setting [3]), 1550 nM; in the assay with CSNK2A2 (setting [3]) it was 2220 nM; in the assay on FLT4 (setting [3]), 1320 nM. The potency estimated from few doses in the assay with GAK was 319 nM; with GSK3A it was 434 nM; with GSK3B, 493 nM; with NUAK1, 1590 nM; in the assay on PAK4 it was 888 nM; with PKN1, 2010 nM. Besides, the potency estimated from few doses with PKN3 [2] was 1390 nM; in the assay on PRKAG1, 560 nM; in the assay with Q6ZSR9, 942 nM; with RET (setting [3]), 683 nM; in the assay with SIK2, 696 nM.
For the compound `Cc1cccc(Nc2nc(N[C@H]3CCNC3)ncc2C(N)=O)c1.Cl` [GSK2197149A], the potency estimated from few doses was 64.6 nM in the assay on AAK1 (setting [3]); 540 nM in the assay with BMP2K (setting [3]); 2150 nM in the assay on CSNK2A1;CSNK2A3 (setting [3]); 343 nM with GAK; 1690 nM in the assay with NUAK1; 562 nM in the assay with PAK4. For the same compound, the potency estimated from few doses in the assay with Q6ZSR9 is 85.6 nM; in the assay with SIK2, 603 nM.
